Source: article PMC7862700, “An all-to-all approach to the identification of sequence-specific readers for epigenetic DNA modifications on cytosine”

Experiments:
Experiment in all cases: DAPPL (digital affinity profiling via proximity ligation, sequencing); 10 mM Tris-HCl pH 7.5, 50 mM NaCl, 1 mM DTT, 4% glycerol, room temperature, 30 min; GST-TFs on glutathione beads, 16-mer random dsDNA library, 0.1% formaldehyde crosslink after washing; high values mean tight binding
Conditions in all cases: protein: recombinant; tags: N-terminal GST; dsDNA, one strand shown
ERF = target: T1, ERF (Homo sapiens, UniProt P50548 1-548)
T1 sequence: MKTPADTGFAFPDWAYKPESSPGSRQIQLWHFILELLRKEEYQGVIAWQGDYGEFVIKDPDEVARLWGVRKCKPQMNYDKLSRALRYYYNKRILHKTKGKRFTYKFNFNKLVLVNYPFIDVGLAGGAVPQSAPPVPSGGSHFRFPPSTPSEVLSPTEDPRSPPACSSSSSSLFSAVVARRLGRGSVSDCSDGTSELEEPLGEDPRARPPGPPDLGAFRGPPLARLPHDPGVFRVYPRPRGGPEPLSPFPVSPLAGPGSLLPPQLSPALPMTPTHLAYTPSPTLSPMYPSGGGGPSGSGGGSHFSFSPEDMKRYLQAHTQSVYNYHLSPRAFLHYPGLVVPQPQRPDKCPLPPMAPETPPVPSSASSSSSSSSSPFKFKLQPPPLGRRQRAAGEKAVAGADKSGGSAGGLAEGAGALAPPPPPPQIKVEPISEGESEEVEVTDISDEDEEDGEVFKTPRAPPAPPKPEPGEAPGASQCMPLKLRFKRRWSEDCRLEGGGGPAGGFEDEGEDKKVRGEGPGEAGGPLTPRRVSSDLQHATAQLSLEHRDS
Procedure, shortened: (§1)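 Binding signal is given per hexamer as its read frequency for a factor divided by its frequency in the tag-only sample. GST-fused human transcription factors were expressed in yeast, captured on glutathione beads, barcoded with DNA and pooled with that sample, then incubated with 200 nmole of a 16-mer random double-stranded DNA library in Tris/NaCl/DTT/glycerol buffer for 30 min at room temperature. The pools were then washed, crosslinked, proximity-ligated, amplified by PCR and sequenced on an Illumina NextSeq500.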

ETS2 = target: T2, ETS2 (Homo sapiens, UniProt P15036 1-469)
T2 sequence: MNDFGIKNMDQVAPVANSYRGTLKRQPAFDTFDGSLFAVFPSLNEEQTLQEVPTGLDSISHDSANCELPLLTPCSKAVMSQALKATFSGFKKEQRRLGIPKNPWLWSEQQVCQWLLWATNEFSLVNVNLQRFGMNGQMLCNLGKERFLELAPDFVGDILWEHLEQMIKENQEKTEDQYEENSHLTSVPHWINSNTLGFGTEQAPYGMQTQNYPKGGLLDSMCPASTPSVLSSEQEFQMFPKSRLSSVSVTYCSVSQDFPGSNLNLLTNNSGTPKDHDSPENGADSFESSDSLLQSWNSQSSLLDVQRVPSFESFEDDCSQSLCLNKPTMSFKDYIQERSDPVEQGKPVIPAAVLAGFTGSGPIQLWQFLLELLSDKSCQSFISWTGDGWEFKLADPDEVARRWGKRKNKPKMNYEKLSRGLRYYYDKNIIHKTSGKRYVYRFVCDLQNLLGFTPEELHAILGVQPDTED
Procedure, shortened: as §1

ETV7 = target: T3, ETV7 (Homo sapiens, UniProt Q9Y603 1-341)
T3 sequence: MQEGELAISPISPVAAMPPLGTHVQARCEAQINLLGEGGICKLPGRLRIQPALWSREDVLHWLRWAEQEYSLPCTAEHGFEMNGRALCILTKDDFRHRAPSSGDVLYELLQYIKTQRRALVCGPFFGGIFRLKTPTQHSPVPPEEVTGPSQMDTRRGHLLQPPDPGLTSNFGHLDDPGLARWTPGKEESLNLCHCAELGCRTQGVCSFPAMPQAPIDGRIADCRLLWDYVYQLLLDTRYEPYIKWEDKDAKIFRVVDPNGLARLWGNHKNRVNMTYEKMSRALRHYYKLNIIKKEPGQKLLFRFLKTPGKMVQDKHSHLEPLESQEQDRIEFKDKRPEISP
Procedure, shortened: as §1

ELF5 = target: T4, ELF5 (Homo sapiens, UniProt Q9UKW6-2 1-255)
T4 sequence: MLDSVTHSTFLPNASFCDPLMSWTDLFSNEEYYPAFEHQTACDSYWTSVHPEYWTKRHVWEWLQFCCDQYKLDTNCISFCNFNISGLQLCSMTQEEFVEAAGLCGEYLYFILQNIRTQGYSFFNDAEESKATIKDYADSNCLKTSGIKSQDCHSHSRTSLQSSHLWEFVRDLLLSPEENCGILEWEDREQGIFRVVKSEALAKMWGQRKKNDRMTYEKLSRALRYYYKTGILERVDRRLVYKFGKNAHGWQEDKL
Procedure, shortened: as §1

ETV3 = target: T5, ETV3 (Homo sapiens, UniProt P41162-2 1-143)
T5 sequence: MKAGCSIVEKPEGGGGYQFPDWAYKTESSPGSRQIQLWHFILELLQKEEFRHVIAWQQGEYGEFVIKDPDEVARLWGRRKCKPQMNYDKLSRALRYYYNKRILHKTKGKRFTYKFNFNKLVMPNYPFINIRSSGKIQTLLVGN
Procedure, shortened: as §1

ETV6 = ETV6 (Homo sapiens, UniProt P41212 1-452)
Procedure, shortened: as §1

SPDEF = target: T6, SPDEF (Homo sapiens, UniProt O95238 1-335)
T6 sequence: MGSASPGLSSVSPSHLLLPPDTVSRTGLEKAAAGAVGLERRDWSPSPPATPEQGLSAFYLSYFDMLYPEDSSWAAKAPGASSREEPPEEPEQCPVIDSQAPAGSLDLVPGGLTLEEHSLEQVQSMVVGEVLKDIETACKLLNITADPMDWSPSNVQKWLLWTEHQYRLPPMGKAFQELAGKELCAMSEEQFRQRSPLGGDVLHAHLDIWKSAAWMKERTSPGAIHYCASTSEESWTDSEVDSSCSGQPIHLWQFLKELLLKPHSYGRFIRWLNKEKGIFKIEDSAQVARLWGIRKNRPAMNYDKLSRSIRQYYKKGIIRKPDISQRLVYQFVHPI
Procedure, shortened: as §1

ETV3L = target: T7, ETV3L (Homo sapiens, UniProt Q6ZN32 1-361)
T7 sequence: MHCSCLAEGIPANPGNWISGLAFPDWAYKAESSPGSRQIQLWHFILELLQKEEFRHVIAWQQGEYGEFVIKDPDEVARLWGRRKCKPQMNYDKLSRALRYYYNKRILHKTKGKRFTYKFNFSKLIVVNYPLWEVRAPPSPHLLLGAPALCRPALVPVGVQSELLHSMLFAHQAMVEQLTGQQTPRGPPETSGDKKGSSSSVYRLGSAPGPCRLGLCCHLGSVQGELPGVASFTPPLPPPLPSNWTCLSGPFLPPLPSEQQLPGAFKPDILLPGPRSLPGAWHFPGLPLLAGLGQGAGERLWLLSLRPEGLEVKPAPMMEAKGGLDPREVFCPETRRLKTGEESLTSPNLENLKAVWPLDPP
Procedure, shortened: as §1

Sequence of ETV6 (P41212 whole entry): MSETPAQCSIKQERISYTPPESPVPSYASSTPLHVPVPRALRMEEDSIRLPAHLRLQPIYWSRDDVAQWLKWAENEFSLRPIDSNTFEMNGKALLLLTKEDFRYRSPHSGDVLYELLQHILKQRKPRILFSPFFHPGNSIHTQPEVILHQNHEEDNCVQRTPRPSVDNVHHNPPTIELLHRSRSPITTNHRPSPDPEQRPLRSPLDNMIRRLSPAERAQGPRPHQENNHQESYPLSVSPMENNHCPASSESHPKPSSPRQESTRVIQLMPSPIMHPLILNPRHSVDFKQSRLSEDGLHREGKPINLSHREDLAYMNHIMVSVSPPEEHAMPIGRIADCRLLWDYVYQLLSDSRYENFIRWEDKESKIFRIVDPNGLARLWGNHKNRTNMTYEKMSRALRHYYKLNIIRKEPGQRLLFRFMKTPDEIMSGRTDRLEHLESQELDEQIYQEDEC

Row | Sequence | binding signal (ERF) | binding signal (ETS2) | binding signal (ETV7) | binding signal (ELF5) | binding signal (ETV3) | binding signal (ETV6) | binding signal (SPDEF) | binding signal (ETV3L)
1 | TAAAGC | 1.13 fold enrichment (6-mer frequency, TF over GST control) | 1.05 fold enrichment (6-mer frequency, TF over GST control) | 1.04 fold enrichment (6-mer frequency, TF over GST control) | 1.01 fold enrichment (6-mer frequency, TF over GST control) | 1.1 fold enrichment (6-mer frequency, TF over GST control) | 1.02 fold enrichment (6-mer frequency, TF over GST control) |  | 
2 | CATGAA | 1.02 fold enrichment (6-mer frequency, TF over GST control) | 1.07 fold enrichment (6-mer frequency, TF over GST control) |  | 1.04 fold enrichment (6-mer frequency, TF over GST control) | 1.14 fold enrichment (6-mer frequency, TF over GST control) |  | 1.03 fold enrichment (6-mer frequency, TF over GST control) | 
3 | CTGTAA | 1.2 fold enrichment (6-mer frequency, TF over GST control) | 1.09 fold enrichment (6-mer frequency, TF over GST control) |  | 1.03 fold enrichment (6-mer frequency, TF over GST control) | 1.12 fold enrichment (6-mer frequency, TF over GST control) | 1.03 fold enrichment (6-mer frequency, TF over GST control) |  | 
4 | GGTTCA | 1.01 fold enrichment (6-mer frequency, TF over GST control) | 1.11 fold enrichment (6-mer frequency, TF over GST control) |  | 1.02 fold enrichment (6-mer frequency, TF over GST control) | 1.09 fold enrichment (6-mer frequency, TF over GST control) | 1.09 fold enrichment (6-mer frequency, TF over GST control) | 1.13 fold enrichment (6-mer frequency, TF over GST control) | 
5 | GGCTTA | 1.09 fold enrichment (6-mer frequency, TF over GST control) | 1.09 fold enrichment (6-mer frequency, TF over GST control) |  |  | 1.05 fold enrichment (6-mer frequency, TF over GST control) |  | 1.09 fold enrichment (6-mer frequency, TF over GST control) | 
6 | ACTTAG | 1.17 fold enrichment (6-mer frequency, TF over GST control) | 1.14 fold enrichment (6-mer frequency, TF over GST control) | 1.03 fold enrichment (6-mer frequency, TF over GST control) |  | 1.09 fold enrichment (6-mer frequency, TF over GST control) | 1.14 fold enrichment (6-mer frequency, TF over GST control) | 1.01 fold enrichment (6-mer frequency, TF over GST control) | 
7 | TGCTGT | 1.08 fold enrichment (6-mer frequency, TF over GST control) | 1.15 fold enrichment (6-mer frequency, TF over GST control) | 1.13 fold enrichment (6-mer frequency, TF over GST control) |  |  | 1.03 fold enrichment (6-mer frequency, TF over GST control) |  | 
8 | TTTGAG | 1.13 fold enrichment (6-mer frequency, TF over GST control) | 1.08 fold enrichment (6-mer frequency, TF over GST control) | 1.1 fold enrichment (6-mer frequency, TF over GST control) | 1.03 fold enrichment (6-mer frequency, TF over GST control) | 1.22 fold enrichment (6-mer frequency, TF over GST control) | 1.02 fold enrichment (6-mer frequency, TF over GST control) | 1.04 fold enrichment (6-mer frequency, TF over GST control) | 
9 | CTATGA | 1.12 fold enrichment (6-mer frequency, TF over GST control) | 1.15 fold enrichment (6-mer frequency, TF over GST control) | 1.08 fold enrichment (6-mer frequency, TF over GST control) | 1 fold enrichment (6-mer frequency, TF over GST control) |  |  | 1.07 fold enrichment (6-mer frequency, TF over GST control) | 
10 | CGCCAA | 1.07 fold enrichment (6-mer frequency, TF over GST control) | 1.04 fold enrichment (6-mer frequency, TF over GST control) | 1.01 fold enrichment (6-mer frequency, TF over GST control) |  | 1.04 fold enrichment (6-mer frequency, TF over GST control) | 1.03 fold enrichment (6-mer frequency, TF over GST control) |  | 
11 | AGGTTT | 1.13 fold enrichment (6-mer frequency, TF over GST control) | 1.01 fold enrichment (6-mer frequency, TF over GST control) | 1.08 fold enrichment (6-mer frequency, TF over GST control) | 1.04 fold enrichment (6-mer frequency, TF over GST control) | 1.11 fold enrichment (6-mer frequency, TF over GST control) | 1.03 fold enrichment (6-mer frequency, TF over GST control) | 1.02 fold enrichment (6-mer frequency, TF over GST control) | 
12 | AACGTA | 1.05 fold enrichment (6-mer frequency, TF over GST control) |  | 1.05 fold enrichment (6-mer frequency, TF over GST control) | 1 fold enrichment (6-mer frequency, TF over GST control) | 1.04 fold enrichment (6-mer frequency, TF over GST control) | 1.03 fold enrichment (6-mer frequency, TF over GST control) | 1.01 fold enrichment (6-mer frequency, TF over GST control) | 
13 | CTCAGG | 1.02 fold enrichment (6-mer frequency, TF over GST control) | 1.12 fold enrichment (6-mer frequency, TF over GST control) |  | 1.04 fold enrichment (6-mer frequency, TF over GST control) | 1.01 fold enrichment (6-mer frequency, TF over GST control) | 1.08 fold enrichment (6-mer frequency, TF over GST control) | 1 fold enrichment (6-mer frequency, TF over GST control) | 
14 | ATGTAG | 1.14 fold enrichment (6-mer frequency, TF over GST control) | 1.08 fold enrichment (6-mer frequency, TF over GST control) |  | 1.04 fold enrichment (6-mer frequency, TF over GST control) | 1.08 fold enrichment (6-mer frequency, TF over GST control) | 1.02 fold enrichment (6-mer frequency, TF over GST control) | 1.09 fold enrichment (6-mer frequency, TF over GST control) | 
15 | GTTAAA | 1.09 fold enrichment (6-mer frequency, TF over GST control) |  |  |  | 1.04 fold enrichment (6-mer frequency, TF over GST control) | 1.08 fold enrichment (6-mer frequency, TF over GST control) |  | 1.04 fold enrichment (6-mer frequency, TF over GST control)
16 | ACACCA |  |  |  | 1.01 fold enrichment (6-mer frequency, TF over GST control) | 1.02 fold enrichment (6-mer frequency, TF over GST control) |  |  | 1.04 fold enrichment (6-mer frequency, TF over GST control)
17 | AAAAGT |  | 1.07 fold enrichment (6-mer frequency, TF over GST control) | 1.16 fold enrichment (6-mer frequency, TF over GST control) | 1.08 fold enrichment (6-mer frequency, TF over GST control) | 1.07 fold enrichment (6-mer frequency, TF over GST control) | 1.06 fold enrichment (6-mer frequency, TF over GST control) | 1.12 fold enrichment (6-mer frequency, TF over GST control) | 1.08 fold enrichment (6-mer frequency, TF over GST control)
18 | GAATAT |  | 1.05 fold enrichment (6-mer frequency, TF over GST control) | 1.1 fold enrichment (6-mer frequency, TF over GST control) | 1.12 fold enrichment (6-mer frequency, TF over GST control) | 1.12 fold enrichment (6-mer frequency, TF over GST control) | 1.07 fold enrichment (6-mer frequency, TF over GST control) | 1.02 fold enrichment (6-mer frequency, TF over GST control) | 1.05 fold enrichment (6-mer frequency, TF over GST control)
